Among the data in ChEMBL document CHEMBL1961873, “Compounds: GSK PKIS; Assays: Nanosyn kinase panel” (2012) are inhibition values, retold here.

As usually defined, the inhibition is the change of the read-out against control, counted positive when it falls.

In assay [1] the target is T1, Muscle, skeletal receptor tyrosine-protein kinase (Homo sapiens) (UniProt O15146).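 Further: reported value is the mean percent inhibition of MuSK kinase.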
T1 sequence (whole entry): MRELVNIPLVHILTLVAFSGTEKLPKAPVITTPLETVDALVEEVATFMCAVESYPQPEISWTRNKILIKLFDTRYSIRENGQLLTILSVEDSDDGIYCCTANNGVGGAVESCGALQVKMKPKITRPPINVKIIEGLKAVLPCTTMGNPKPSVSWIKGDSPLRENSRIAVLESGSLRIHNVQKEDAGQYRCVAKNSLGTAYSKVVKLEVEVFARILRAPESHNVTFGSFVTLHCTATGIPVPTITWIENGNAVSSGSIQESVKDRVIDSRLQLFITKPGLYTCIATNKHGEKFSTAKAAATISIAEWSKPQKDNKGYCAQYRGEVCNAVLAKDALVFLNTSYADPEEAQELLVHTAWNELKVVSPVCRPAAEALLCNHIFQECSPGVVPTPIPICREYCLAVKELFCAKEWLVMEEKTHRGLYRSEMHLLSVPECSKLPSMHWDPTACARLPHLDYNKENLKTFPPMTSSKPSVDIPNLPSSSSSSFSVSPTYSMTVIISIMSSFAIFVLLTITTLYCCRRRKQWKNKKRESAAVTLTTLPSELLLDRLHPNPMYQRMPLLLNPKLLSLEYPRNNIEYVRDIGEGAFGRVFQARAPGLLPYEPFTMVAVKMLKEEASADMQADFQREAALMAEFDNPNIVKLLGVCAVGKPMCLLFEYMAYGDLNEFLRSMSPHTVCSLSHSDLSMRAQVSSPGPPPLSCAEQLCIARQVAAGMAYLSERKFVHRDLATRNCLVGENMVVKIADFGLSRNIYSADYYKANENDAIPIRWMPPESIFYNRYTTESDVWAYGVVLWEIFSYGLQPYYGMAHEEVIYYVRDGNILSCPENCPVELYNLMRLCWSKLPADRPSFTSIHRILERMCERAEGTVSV
Conditions: at 1 µM.

Assay [2] has as its target Platelet-derived growth factor receptor alpha (Homo sapiens) (UniProt P16234). Conditions: at 0.1 µM.
The target is the same in assay [3]. Conditions: at 1 µM.
For assay [4], the system named is Platelet-derived growth factor receptor alpha (Homo sapiens), P16234 [D842V]. To be noted: at 0.1 µM.
Chain of Platelet-derived growth factor receptor alpha (Homo sapiens), P16234 [D842V] (P16234 whole entry D842V): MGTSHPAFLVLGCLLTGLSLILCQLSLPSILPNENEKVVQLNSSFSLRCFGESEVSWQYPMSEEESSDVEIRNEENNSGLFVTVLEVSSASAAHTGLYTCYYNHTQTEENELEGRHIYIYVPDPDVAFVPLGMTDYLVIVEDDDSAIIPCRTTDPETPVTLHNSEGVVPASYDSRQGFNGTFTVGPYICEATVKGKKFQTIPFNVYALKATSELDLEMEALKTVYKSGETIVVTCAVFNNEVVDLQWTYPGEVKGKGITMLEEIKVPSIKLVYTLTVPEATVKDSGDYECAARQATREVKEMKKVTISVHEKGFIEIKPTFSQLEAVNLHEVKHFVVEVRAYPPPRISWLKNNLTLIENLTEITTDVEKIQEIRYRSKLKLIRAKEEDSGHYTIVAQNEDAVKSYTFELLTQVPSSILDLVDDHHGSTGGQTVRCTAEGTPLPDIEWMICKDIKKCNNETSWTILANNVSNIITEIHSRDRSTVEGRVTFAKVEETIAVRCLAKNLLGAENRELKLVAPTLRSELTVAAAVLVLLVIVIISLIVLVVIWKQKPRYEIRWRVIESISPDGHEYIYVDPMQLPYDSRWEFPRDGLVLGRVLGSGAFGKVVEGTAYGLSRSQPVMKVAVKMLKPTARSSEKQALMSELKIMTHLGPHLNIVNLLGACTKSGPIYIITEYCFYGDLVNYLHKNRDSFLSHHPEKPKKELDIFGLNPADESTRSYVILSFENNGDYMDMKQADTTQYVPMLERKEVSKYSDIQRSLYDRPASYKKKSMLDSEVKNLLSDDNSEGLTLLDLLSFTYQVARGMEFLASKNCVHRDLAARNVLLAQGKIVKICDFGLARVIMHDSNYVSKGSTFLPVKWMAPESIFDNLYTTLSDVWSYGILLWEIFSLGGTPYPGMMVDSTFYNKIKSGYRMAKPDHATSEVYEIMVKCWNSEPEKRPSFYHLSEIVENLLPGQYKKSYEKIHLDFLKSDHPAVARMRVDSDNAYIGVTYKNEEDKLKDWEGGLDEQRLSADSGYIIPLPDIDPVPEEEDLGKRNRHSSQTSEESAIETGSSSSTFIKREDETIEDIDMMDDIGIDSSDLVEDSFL
The test system is the same in assay [5]. To be noted: at 1 µM.
Assay [6] concerns Platelet-derived growth factor receptor alpha (Homo sapiens), P16234 [T674I]. To be noted: at 0.1 µM.
Chain of Platelet-derived growth factor receptor alpha (Homo sapiens), P16234 [T674I] (P16234 whole entry T674I): as the sequence (P16234 whole entry D842V) above, with T674I, V842D counted along it
Assay [7] has the same test system. Conditions: at 1 µM.
Assay [8] has as its system Platelet-derived growth factor receptor alpha (Homo sapiens), P16234 [V561D]. Conditions: at 0.1 µM.
For assay [9] the test system is unchanged. To be noted: at 1 µM.
Assay [10] deals with Platelet-derived growth factor receptor beta (Homo sapiens) (UniProt P09619). Conditions: at 0.1 µM.
Chain of Platelet-derived growth factor receptor beta (Homo sapiens) (P09619 whole entry): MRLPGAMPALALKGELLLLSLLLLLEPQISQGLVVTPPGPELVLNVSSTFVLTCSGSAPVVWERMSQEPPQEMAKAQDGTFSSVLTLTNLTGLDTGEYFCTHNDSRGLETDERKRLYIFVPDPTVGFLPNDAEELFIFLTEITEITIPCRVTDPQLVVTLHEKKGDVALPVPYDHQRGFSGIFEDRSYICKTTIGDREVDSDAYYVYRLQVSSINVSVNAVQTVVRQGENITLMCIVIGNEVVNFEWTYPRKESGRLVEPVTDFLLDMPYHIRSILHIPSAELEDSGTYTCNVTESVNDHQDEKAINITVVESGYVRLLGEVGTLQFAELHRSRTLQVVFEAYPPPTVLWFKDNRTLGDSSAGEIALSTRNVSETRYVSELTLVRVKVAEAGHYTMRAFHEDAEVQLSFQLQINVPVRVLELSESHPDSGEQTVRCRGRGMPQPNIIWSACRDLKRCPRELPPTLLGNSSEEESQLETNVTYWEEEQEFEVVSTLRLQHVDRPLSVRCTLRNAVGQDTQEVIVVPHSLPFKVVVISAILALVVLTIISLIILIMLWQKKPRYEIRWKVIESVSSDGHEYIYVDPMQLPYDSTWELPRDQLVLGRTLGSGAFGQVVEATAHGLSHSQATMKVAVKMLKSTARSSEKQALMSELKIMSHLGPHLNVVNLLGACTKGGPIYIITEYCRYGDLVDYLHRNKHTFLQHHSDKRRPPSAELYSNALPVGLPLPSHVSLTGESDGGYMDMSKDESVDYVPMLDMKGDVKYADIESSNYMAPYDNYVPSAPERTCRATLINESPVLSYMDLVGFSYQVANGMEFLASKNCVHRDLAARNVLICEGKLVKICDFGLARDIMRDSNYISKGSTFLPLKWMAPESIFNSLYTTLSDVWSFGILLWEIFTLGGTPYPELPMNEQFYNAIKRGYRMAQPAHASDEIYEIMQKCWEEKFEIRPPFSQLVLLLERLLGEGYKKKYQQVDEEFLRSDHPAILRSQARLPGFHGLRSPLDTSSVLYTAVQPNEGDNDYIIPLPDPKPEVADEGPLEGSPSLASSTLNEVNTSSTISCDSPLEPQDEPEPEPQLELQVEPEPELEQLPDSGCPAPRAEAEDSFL

Chain of Platelet-derived growth factor receptor alpha (Homo sapiens) (P16234 whole entry): as the sequence (P16234 whole entry D842V) above, with V842D counted along it
Chain of Platelet-derived growth factor receptor alpha (Homo sapiens), P16234 [V561D] (P16234 whole entry V561D): as the sequence (P16234 whole entry D842V) above, with V561D, V842D counted along it

Take `COc1cc(Nc2ncc(-c3ccccc3)o2)cc(OC)c1OC`: the inhibition in [1] came to 14.5%; in assay [2] it was 17.7%; in assay [3], 69.6%; in assay [4] it was 9.16%; in [5], 43%; in [6], 27.4%. The inhibition in assay [7] was 77.7%; in assay [8], 35.7%; in assay [9] it was 76.1%; in assay [10] it was 23%.
Consider `COC(=O)Nc1nc2ccc(Sc3ccc(NC(=O)Nc4cc(C(F)(F)F)ccc4F)cc3)cc2[nH]1`, for which the inhibition in assay [1] was determined as 78.7%; in [2] it was 10.8%; in assay [3] it was 57.6%; in assay [4], 0.97%; in assay [5] it was 1.45%; in [6] it was 7.2%. The inhibition in assay [7] amounted to 74.8%; in assay [8], 11.9%; in assay [9] it was 56.3%; in [10], 4.35%.
For `CCC(=O)Nc1ccc(C)c(-c2ccc(C(=O)NCC3CC3)cc2)c1`, the inhibition in assay [1] is 0.72%; in assay [2] it was 3.2%; in assay [3], 11.6%; in assay [4], 2.61%; in assay [5], 3.14%; in [6], 3.93%. Besides, the inhibition in assay [7] was 4.6%; in [8] it was 4.95%; in assay [9], 3.77%; in assay [10], -0.7%.
On to `CN(C)c1ccc2c(c1)/C(=C/Nc1ccc(S(N)(=O)=O)cc1)C(=O)N2`, for which the inhibition in assay [1] worked out at 46.8%; in assay [2] it was 26.7%; in assay [3], 66.9%; in [4], 14.4%; in [5] it was 65.3%; in assay [6], 3.45%. Moreover, the inhibition amounted to 28.2% in assay [7], 14.9% in assay [8], 60.9% in assay [9] and 26.8% in assay [10].
Take `Fc1ccc(-c2c(-c3ccncc3)nc3n2CCS3)cc1`: the inhibition is 1.19% in assay [1]; 4.27% in assay [2]; 11.9% in assay [3]; 1.59% in assay [4]; 3.82% in assay [5]; 3.55% in [6]. Besides, the inhibition in assay [7] turned out to be 3.84%; in assay [8], 2.1%; in [9], 2.96%; in assay [10], 1.36%.
Consider `C[C@@H](Oc1cc(-n2cnc3ccc(OC4CCN(C)CC4)cc32)sc1C(N)=O)c1ccccc1Cl`, for which the inhibition in assay [1] was 40.8%; in assay [2] it was 29.3%; in assay [3], 69%; in [4], 10.5%; in [5], 53.6%; in assay [6] it was 8.48%. Also, the inhibition was found to be 58% in assay [7], 14.5% in [8], 65% in assay [9] and 26.3% in [10].
For the compound `COc1cc(N2CCN(C(C)C)CC2)ccc1Nc1nc(Nc2ccc(F)cc2C(=O)NC[C@@H](O)CO)c2cc[nH]c2n1`, the inhibition was 3.79% in [1]; 6.23% in assay [2]; 14.1% in assay [3]; 1.85% in assay [4]; 5.49% in [5]; 6.54% in assay [6]. Besides, the inhibition in [7] is 9.18%; in [8] it was 4.51%; in [9], 4.42%; in assay [10] it was 1.36%.
On to `Fc1ccc(-c2nc3n(c2-c2ccncc2)CCS3)cc1`, for which the inhibition was found to be 2.27% in [1]; 6.42% in assay [2]; 11.1% in [3]; 4.17% in assay [4]; 3.44% in [5]; 5.4% in assay [6]. Further, the inhibition in [7] is 6.09%; in assay [8], -0.4%; in [9], 4.82%; in [10], 3.87%.
For `Nc1nccc(-c2c(-c3ccc(F)cc3)ncn2C2CCC(O)CC2)n1` (stereo not given), the inhibition in assay [1] is 4.37%; in assay [2], 2.63%; in [3] it was 21.6%; in [4] it was 2.7%; in [5] it was 14.2%; in [6], 0.95%. Moreover, the inhibition in assay [7] is 0.82%; in assay [8] it was 5.61%; in assay [9], 21.1%; in assay [10], 5.21%.
In the case of `COc1cc2ncn(-c3cc(OCc4cccs4)c(C(N)=O)s3)c2cc1OC`, the inhibition in [1] stood at 12.1%; in assay [2], 36%; in assay [3], 77.6%; in [4] it was 19.4%; in assay [5] it was 72.8%; in assay [6], 7.11%. Besides, the inhibition in assay [7] was 57.7%; in assay [8] it was 24.7%; in assay [9], 72.9%; in assay [10] it was 31.2%.
On to `COc1cc2ncn(-c3cc(OCc4ccccc4C(F)(F)F)c(C(C)=O)s3)c2cc1OC`, for which the inhibition worked out at 3.03% in assay [1]; 10.4% in assay [2]; 31.8% in assay [3]; 3.21% in assay [4]; 13.8% in assay [5]; 5.42% in assay [6]. In addition, the inhibition was 13.4% in assay [7], 3.99% in [8], 19.7% in [9] and 8.96% in assay [10].
In the case of `O=C(Nc1ccc(Oc2ccc3[nH]c(NC(=O)c4ccccc4)nc3c2)cc1)Nc1cc(C(F)(F)F)ccc1F`, the inhibition in assay [1] was found to be 63.9%; in assay [2], 27.8%; in assay [3], 78.4%; in assay [4], 1.94%; in assay [5], 8.54%; in [6], 13%. The inhibition in [7] stood at 83.1%; in [8], 25.5%; in [9] it was 79.4%; in assay [10], 9.24%.
As to `NS(=O)(=O)c1ccc(N/N=C2\C(=O)Nc3ccc(C(=O)NCCCn4ccnc4)cc32)cc1`, the inhibition in assay [1] stood at 21.6%; in assay [2] it was 10.6%; in [3] it was 54.2%; in assay [4], 13%; in [5], 57.8%; in assay [6], 5.56%. Also, the inhibition came to 12.4% in assay [7], 11.6% in [8], 47% in assay [9] and 23.1% in [10].
For the compound `NCc1ccc(-n2c(-c3nonc3N)nc3cnccc32)cc1`, the inhibition in assay [1] came out at 8.78%; in assay [2] it was 10.2%; in assay [3], 18%; in assay [4], 9%; in assay [5] it was 16.1%; in assay [6], 8.3%. Further, the inhibition is 17.7% in assay [7], 2.5% in assay [8], 8.66% in assay [9] and 9.08% in assay [10].
Turning to `COc1ccc2cc(-c3c(-c4ccncc4)nc(-c4ccc([S+](C)[O-])cc4C)n3C)ccc2c1` (stereo not given), the inhibition in assay [1] is 0.57%; in [2], 0.98%; in assay [3], 12.4%; in assay [4], -0.45%; in assay [5], 2.27%; in assay [6], 0.22%. Further, the inhibition in [7] is 2.22%; in assay [8] it was -2.47%; in [9] it was 5.84%; in assay [10] it was 0.23%.
Take `O=C1Nc2ccc(I)cc2C1=Cc1cc(Br)c(O)c(Br)c1`: the inhibition in assay [1] was found to be 6.35%; in [2], 2.96%; in assay [3], 9.37%; in [4], 2.93%; in [5], 3.36%; in assay [6] it was 2.82%. For the same compound, the inhibition in assay [7] was 5.91%; in [8] it was 3.34%; in assay [9], 7.24%; in [10], 0.08%.
Take `CS(=O)(=O)CCNCc1ccc(-c2ccc3ncnc(Nc4ccc(OCc5ccccc5)c(Br)c4)c3c2)o1`: the inhibition was -1.75% in [1]; 6.94% in [2]; 12.7% in assay [3]; 2.31% in assay [4]; 4.09% in [5]; 2.28% in assay [6]. Moreover, the inhibition in [7] came to 5.56%; in assay [8] it was 3.03%; in assay [9] it was 5.85%; in [10], 3.75%.
